Screening results deposited in PubChem BioAssay by National Center for Advancing Translational Sciences (NCATS).
ALDH1A1 block – inhibitors of human aldehyde dehydrogenase 1A1 | P00352 | Purified ALDH1A1, NADH fluorescence, propionaldehyde substrate | Potency, µM (doses to about 75.3 µM), most hits filed as inhibitors | 7.3% of 220,000 active | AID 1030
Target sequence (P00352 whole entry, looked up): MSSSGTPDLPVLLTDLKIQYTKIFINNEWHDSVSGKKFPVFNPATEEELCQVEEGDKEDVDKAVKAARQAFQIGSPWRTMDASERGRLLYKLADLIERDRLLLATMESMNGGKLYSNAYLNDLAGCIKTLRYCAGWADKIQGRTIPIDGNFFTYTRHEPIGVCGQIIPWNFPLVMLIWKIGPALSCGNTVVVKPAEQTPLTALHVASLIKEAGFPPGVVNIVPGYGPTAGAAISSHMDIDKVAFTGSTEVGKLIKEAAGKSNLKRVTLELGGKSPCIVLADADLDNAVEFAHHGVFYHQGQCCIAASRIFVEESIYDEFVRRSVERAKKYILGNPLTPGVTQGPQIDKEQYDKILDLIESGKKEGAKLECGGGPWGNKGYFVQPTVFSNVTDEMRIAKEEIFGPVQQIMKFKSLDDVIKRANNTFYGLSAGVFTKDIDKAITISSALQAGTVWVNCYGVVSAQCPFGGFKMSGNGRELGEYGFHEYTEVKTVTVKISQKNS
ALOX12 inhib – 12-hLO (ALOX12) enzyme inhibition | Potency, µM (top dose mostly 57.1 µM), actives largely listed as inhibitors | P18054 | purified 12-hLO, xylenol orange hydroperoxide absorbance | 0.12% of 150,000 active; active = well fitted inhibition curve with a large enough effect; inconclusive = small, poorly fitted or top-dose-only effect; also: nearly all actives have a fitted effect of over 55% in size
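Lipoxygenase turnover measured by absorbance at 573 and 405 nm after Fe-XO development. Human 12hLO 150 nM, arachidonate 40 uM, pH 7.0 Hepes buffer with detergent; 15 min compound preincubation, 30 min reaction.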
LMNA splice mod – LMNA splicing modulation. HeLa LMNA splicing GFP/RFP minigene ratio, 48 h. Potency, µM (doses to about 46.1 µM), actives largely listed as inhibitors. 0.01% of 200,000 active. AID 1487; active = well fitted inhibition curve with a large enough effect in the signal ratio, with a control signal flat, not every such curve was filed as active; inconclusive = small, poorly fitted or top-dose-only effect, or effect the other way, or a change in a side signal; the % refers to the signal ratio
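Read-out is the ratio of GFP to DsRed2 object intensity, acquired by 488 nm laser-scanning cytometry on HeLa lamin A-EGFP minigene reporter cells. Compound incubation 48 hrs at 37 °C in Opti-MEM with 2% FBS; DMSO 0.5% final.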
HPGD inh – blocks human HPGD enzyme activity; AID 894; 4.3% of 150,000 active; purified HPGD, NADH fluorescence kinetic, PGE2 substrate; Potency, µM, actives largely listed as inhibitors
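20 nM HPGD preincubated 15 min at room temperature with compound in 50 mM Tris-HCl pH 8, 0.01% Tween 20. Started with 1 mM NAD+ and 30 uM prostaglandin E2; NADH fluorescence (360/450 nm) read 5 times over 30-s intervals, last minus first.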
PNC assembly inh – inhibitors of perinucleolar compartment assembly; 3.1% of 140,000 active; AID 2417; activity change (PNC), negative = inhibition, % at 10 µM; PC3M PTB-GFP, PNC prevalence imaging, 16 h; active compounds read low;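 active = readout at or below -70, meaning at least 70% loss of cells showing the perinucleolar compartment, a nuclear body marking cancer cells; inconclusive = readout between -30 and a set limit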
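Compounds are pinned in duplicate onto adhered PC3M cells stably expressing GFP-tagged PTB and incubated 16 h at 37 C. Cells are then fixed, nuclei stained with Hoechst, and PNC-positive cells counted.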
Large screens that a line does not name were inactive. This is a sample that favours compounds with a hit; in the whole collection about 10% have one here. Unless noted, calls follow the shape of the dose curve; as a rule, active = well fitted inhibition curve with a large enough effect (not every such curve was filed as active); inconclusive = small, poorly fitted or top-dose-only effect, or another doubt; inactive = no such curve, though single readings can be large or run the other way.

COc1ccc(C(=O)NCC(=O)OCC(=O)NCCC2=CCCCC2)cc1	ALDH1A1 block 15.8µM (no result: ALOX12 inhib, HPGD inh, PNC assembly inh)
COc1ccc(COC(=O)N/N=C2/C[C@@H](O)[C@@H](O)[C@@H]3[C@H]4C(=O)N(c5ccc(F)cc5F)C(=O)[C@@H]4CC[C@@H]23)cc1	none (no result: ALOX12 inhib, LMNA splice mod, HPGD inh, PNC assembly inh)
Cc1ccc(NCc2nnc(SCC(=O)Nc3ccccc3)n2CC2CCCO2)c(C)c1 (configuration not stated)	ALDH1A1 block 7.94µM, PNC assembly inh inconclusive
Cn1c(SCC(=O)N2c3ccccc3Sc3ccc(Cl)cc32)nnc1-c1ccco1	ALDH1A1 block inconclusive
CCCOc1c(Br)cc(C2C3=C(CCCC3=O)N(C)C3=C2C(=O)CCC3)cc1OC	ALDH1A1 block inconclusive, HPGD inh inconclusive, PNC assembly inh -98
O=C(CSCCO)Nc1ccc(C2CCCCC2)cc1	ALDH1A1 block 7.1µM, HPGD inh 4.5µM, PNC assembly inh -127
Cc1ccc(S(=O)(=O)CCSc2nc(C)cc(C(F)(F)F)c2C#N)cc1	ALDH1A1 block 0.355µM, LMNA splice mod inconclusive, PNC assembly inh -118.9
COCc1ccc(O)c2ncccc12	ALOX12 inhib inconclusive
Cc1cccc(C(=O)O/N=C2/CC3CCC2(C)C3(C)C)c1 (configuration not stated)	none
COc1ccccc1NC(=O)Cn1cnc2sc(C)c(S(=O)(=O)N3CCCCC3)c2c1=O	PNC assembly inh -113
CNC(=O)[C@@]1(C)C=C[C@@H](Cc2ccccc2)N1C(C)=O	none (no result: LMNA splice mod, PNC assembly inh)
COc1ccccc1N/N=C/c1ccc2c(c1)OCO2	ALDH1A1 block inconclusive, HPGD inh 15.8µM, PNC assembly inh inconclusive
CC1=C(C(=O)Nc2ccccc2)C(c2ccc(C(=O)O)cc2)n2nc(SCC(=O)c3ccc(C)cc3)nc2N1 (configuration not stated)	none (no result: ALDH1A1 block, ALOX12 inhib, HPGD inh, PNC assembly inh)
COC[C@H]1OC=C[C@@H](OC)[C@@H]1OC	none (no result: ALOX12 inhib, LMNA splice mod, PNC assembly inh)
CN(C)/C=C/C(=O)c1cnc(-c2ccccc2Cl)s1	ALDH1A1 block 7.1µM, LMNA splice mod inconclusive (no result: ALOX12 inhib, HPGD inh, PNC assembly inh)
CNc1ccc(S(=O)(=O)NCC(=O)OCC(=O)Nc2cccc(Cl)c2Cl)cc1[N+](=O)[O-]	ALDH1A1 block inconclusive, LMNA splice mod inconclusive
Cn1c(C(=O)N2CCN(C3CCCCC3)CC2)cc2c(=O)n(C)c3ccccc3c21	none
c1ccc(Sc2ncnc3c2oc2ccccc23)cc1	ALDH1A1 block inconclusive, LMNA splice mod inconclusive, HPGD inh 32µM
COc1ccc(CCNC(=O)c2cc(=O)[nH]c3ccc(S(=O)(=O)N4CCCCC4)cc23)cc1OC	none (no result: ALDH1A1 block, ALOX12 inhib, HPGD inh, PNC assembly inh)
COc1cc(NC(=O)Cn2ccn(-c3cc(C)cc(C)c3)c(=O)c2=O)cc(OC)c1	none (no result: ALDH1A1 block, ALOX12 inhib, HPGD inh, PNC assembly inh)
NC(=O)c1c(NC(=O)CN2C(=O)CCC2=O)sc2c1CCCCC2	ALDH1A1 block 14µM, HPGD inh inconclusive
CCOC(=O)N1CCN(C(=O)Nc2sc3nc4n(c(=O)c3c2C)CCC(C)CC4)CC1 (configuration not stated)	ALDH1A1 block 12.6µM
Cc1nc(NCCc2ccccc2F)c(C#N)c(C)c1[N+](=O)[O-]	ALDH1A1 block 14.1µM, PNC assembly inh inconclusive
COc1ccc(CCN2C(=O)CN(Cc3ccccc3)CC2=O)cc1OC	none
Cc1cc(C)cc(N(CC(=O)Nc2ccccc2-c2ccccc2)S(=O)(=O)c2ccccc2)c1	HPGD inh 10µM
CC(C)c1nc(SCC(=O)N2CCCC2)c2ccccc2n1	ALDH1A1 block 3.2µM
O=C(CSc1nnc(-c2ccc(Cl)cc2)n1Cc1ccco1)Nc1ccc2c(c1)OCCO2	ALDH1A1 block 5µM, ALOX12 inhib inconclusive, LMNA splice mod inconclusive, HPGD inh 25µM
CC(C)CN1C(=O)c2ccc(NC(=O)c3cccs3)cc2C1=O	ALDH1A1 block inconclusive, HPGD inh inconclusive, PNC assembly inh inconclusive
O=C(CN1CCN(Cc2ccccc2)CC1)Nc1ccccc1-c1ccccc1	ALDH1A1 block 11µM (no result: ALOX12 inhib, LMNA splice mod, HPGD inh, PNC assembly inh)
CCCCOc1ccc(C(=O)NCCc2sc3nc(-c4ccc(OC)cc4)nn3c2C)cc1	none (no result: ALDH1A1 block, ALOX12 inhib, HPGD inh, PNC assembly inh)
CN(C)c1nc(N(C)C)nc(N2CC(=O)N(c3ccccc3)C2=N)n1	ALDH1A1 block 1.41µM (no result: ALOX12 inhib, HPGD inh, PNC assembly inh)
Cc1ccc(C(=O)Nc2c(C)n(C)n(-c3ccccc3)c2=O)cc1S(=O)(=O)N1CCOCC1	none
COc1ccc(C)cc1NC(=O)Cn1cnc2sc(C)c(S(=O)(=O)N3CCOCC3)c2c1=O	PNC assembly inh -100
CCOC(=O)/C=C1\NC(C)(C)Cc2cc(OC)c(OC)cc21	LMNA splice mod inconclusive
CC1CCc2c(sc3nc(CN4CCOCC4)nc(Sc4ccccc4)c23)C1 (configuration not stated)	ALDH1A1 block 25µM
O=C(c1ccc2c(c1)OCCCO2)c1cccs1	HPGD inh 14µM
